Source: PubChem BioAssay
Entries with a potency or affinity are not part of this list. Active and inactive are the calls of the source. No cut-off is given here; in the data, nearly all actives have IC50 up to about 0.91 µM.

biological target: Calcium-dependent protein kinase 4 (Plasmodium falciparum (isolate 3D7)) (UniProt Q8IBS5); assay: PfCDPK4 kinase inhibitors, biochemical, TCAMS library (AID 1159588); conditions: recombinant PfCDPK4, Kinase-Glo ATP depletion luminescence
Sequence (Q8IBS5 whole entry, looked up): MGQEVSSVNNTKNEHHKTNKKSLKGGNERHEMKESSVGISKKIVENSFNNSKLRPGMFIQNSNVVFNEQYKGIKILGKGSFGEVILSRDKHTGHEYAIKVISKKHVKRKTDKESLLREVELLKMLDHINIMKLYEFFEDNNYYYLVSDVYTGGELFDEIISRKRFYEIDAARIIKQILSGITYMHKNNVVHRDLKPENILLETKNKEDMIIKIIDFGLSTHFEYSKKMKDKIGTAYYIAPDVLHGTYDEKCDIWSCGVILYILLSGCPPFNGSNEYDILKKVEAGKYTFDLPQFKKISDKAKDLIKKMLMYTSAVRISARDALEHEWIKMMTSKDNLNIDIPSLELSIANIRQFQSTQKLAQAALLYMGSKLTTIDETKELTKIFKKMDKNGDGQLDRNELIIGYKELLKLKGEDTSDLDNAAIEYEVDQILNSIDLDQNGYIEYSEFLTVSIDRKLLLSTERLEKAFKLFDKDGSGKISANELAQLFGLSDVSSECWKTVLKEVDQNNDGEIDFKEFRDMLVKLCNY

outcome, inactive:
CCCCC#Cc1cnc2nc(N)[nH]c(=O)c2n1
COc1cc(Cc2cnc(N)nc2N)cc(OCCCS(=O)(=O)O)c1OC
CCCOc1ccc(CNCCCCCCNCc2ccc(OCCC)c3ccccc23)c2ccccc12
NC(N)=NC(=O)Nc1ccc(Cl)c(C(F)(F)F)c1
CCOC(=O)c1nc2ccc(SC3CCCCC3)cn2c1Br
CC(C)C(=O)Nc1c(F)cc(F)cc1CCc1ccc(O)cc1
CC(CN=C(N)c1cccc(C(N)=NCC(C)Oc2cccc(C3CCCCC3)c2)n1)Oc1cccc(C2CCCCC2)c1 (stereo unspecified)
CCNC(=NCc1ccccc1)NCCCCCCNC(=NCc1ccccc1)NCC
COc1ccc(OC)c(CC2c3ccc(Br)c(O)c3CCN2C)c1 (stereo unspecified)
CCc1ccc(Cc2cnc3nc(N)nc(N)c3c2C)cc1CC
COc1cc2c(cc1OC)C(C)(C)CN1Cc3c(c(CO)c(OC)c(OC)c3OC)CC21 (stereo unspecified)
Cc1c(Cc2ccc(C(C)C)cc2)cnc2nc(N)nc(N)c12
COc1ccc2c(OC)cccc2c1CNCCCCCCNCc1c(OC)ccc2c(OC)cccc12
CCCc1cc(Cc2cnc(N)nc2N)cc2c1OC(C)(C)C2
CCOc1cc(Cc2cnc(N)nc2N)ccc1OC
CCC1=C(C[C@H]2NCCc3cc(OC)c(OC)cc32)C[C@H]2c3cc(OC)c(OC)cc3CCN2C1
CCOc1cc2ncnc(Nc3ccc(OCc4ccccc4OC)c(OC)c3)c2cc1OCC
Cc1[nH]c(C)c(-c2ccc(Oc3ccc(Cl)cc3)cc2)c(=O)c1C
CN(Cc1cnc2nc(N)nc(N)c2n1)c1ccc(C(=O)N[C@H](CCC(=O)OC(C)(C)C)C(=O)N[C@@H](CCC(=O)OC(C)(C)C)C(=O)OC(C)(C)C)cc1
CCCCNCc1ccc(OCc2cccc(COc3ccc(CNCCCC)cc3I)c2)c(I)c1
CC(C)(C)c1ccc(-c2nnc(N)nc2N)cc1
